Data as given in PubChem BioAssay (Tox21).
Records with an inconclusive call do not appear. A call without a number means that no potency is given here. Some structures have more than one record in an assay (separate samples or runs), and their calls can disagree. Active and inactive are the calls of the source. Unless noted, calls come from the whole dose curve; as a rule, active = well fitted curve in the direction sought with a large enough effect in the repeat runs; inconclusive = weak or mixed curves; inactive = no such curve, though single readings can be large; an effect the other way counts as inactive or inconclusive.

Key:
[1] = qHTS assay to identify small molecule antagonists of the androgen receptor (AR) signaling pathway using the MDA cell line in the presence of 0.5 nM R1881 - cell viability counter screen (AID 1259242); note: nearly all actives have a fitted effect of over 45% in size
Procedure, shortened: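 MDA-kb2 cells (human breast carcinoma, stably carrying MMTV-luciferase reporter) were exposed to compounds with 0.5 nM R1881 (final) for 16 hr at 37C, 0% CO2; viability then read as live-cell protease fluorescence (CellTiter-Fluor, 30 min) in the same wells.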

[2] = molecular target: Estrogen receptor (Homo sapiens) (UniProt P03372); experiment: qHTS assay to identify small molecule antagonists of the estrogen receptor alpha (ER-alpha) signaling pathway using the BG1 cell line in the presence of 0.1 nM 17-beta-estradiol (AID 1259244); note: nearly all actives have a fitted effect of over 50% in size
Procedure, shortened: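 VM7Luc4E2 cells (endogenous full-length ER-alpha, stable 4xERE-luciferase) were grown 5 days in phenol red-free medium with charcoal-stripped FBS, then exposed 22 h at 37C to compounds plus 0.1 nM (final) 17beta-estradiol; ONE-Glo luminescence read-out.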

[3] = qHTS assay to identify small molecule phospholipidosis (PLD) inducers (AID 1259344; active = well fitted curve in the direction sought with a large enough effect; an effect the other way counts as inactive or inconclusive)
Procedure, shortened: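 Fluorescent phospholipid staining (LipidTOX Red) measured by automated microscopy in fixed HepG2 cells after 24 h treatment; nuclei counterstained with Hoechst 33342; amiodarone as reference inducer.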

[4] = qHTS assay to identify small molecule HDAC inhibitors (AID 1259364); note: top concentration of the series differs between compounds; nearly all actives have a fitted effect of over 45% in size
Procedure, shortened: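 Wild-type HCT-116 cells were plated overnight, exposed to compounds for 2 h at 37 °C, then given HDAC-Glo class I/II luminogenic reagent for 30 min at room temperature before luminescence was read.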

[5] = qHTS assay to identify small molecule HDAC inhibitors - cell viability counter screen (AID 1259365); note: series mostly up to about 92 µM; nearly all actives have a fitted effect of over 50% in size
Procedure, shortened: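 Wild-type HCT-116 cells were seeded at 1,500 per well, incubated overnight at 37 C, then exposed to compounds in DMSO for 2hr. Viability was read by CellTiter-Glo luminescence after 30min at room temperature.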

[6] = qHTS assay to identify small molecule agonists of the sonic hedgehog signaling (Shh) pathway - cell viability counter screen (AID 1259366); note: nearly all actives have a fitted effect of over 50% in size
Procedure, shortened: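 NIH/3T3-derived 3T3 Gli1-Luc cells (stable Gli1-responsive firefly luciferase reporter) were seeded, rested 4 hr at 37 C/5% CO2, then exposed to compounds in DMSO for 24 hr; viability was read by CellTiter-Fluor fluorescence in the same wells.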

[7] = qHTS assay to identify small molecule agonists of the sonic hedgehog signaling (Shh) pathway (AID 1259368; calls by dose curve; note: series mostly up to about 92 µM; nearly all actives have a fitted effect of over 15% in size)
Procedure, shortened: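 NIH/3T3-derived 3T3Gli1-Luc cells carrying a stably integrated Gli1 response element–firefly luciferase reporter were plated, left 4 hr at 37 C, then given compounds in DMSO for 24 hr. Luminescence was read 30 min after adding luciferase reagent.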

[8] = qHTS assay to identify small molecule antagonists of the sonic hedgehog signaling (Shh) pathway (AID 1259369; calls by dose curve; note: nearly all actives have a fitted effect of over 45% in size; note: potency is the fitted concentration of half-maximal effect)
Procedure, shortened: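 NIH/3T3-derived 3T3Gli1-Luc cells with stably integrated Gli1-Luc reporter were preincubated 4hr at 37 C, then given compounds in DMSO plus Shh conditioned medium and incubated 24hr. Firefly luciferase luminescence read after 30min reagent at room temperature.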

[9] = qHTS assay to identify small molecule agonists of the androgen receptor (AR) signaling pathway in the presence of an antagonist - cell viability counter screen (AID 1259379); note: series mostly up to about 92 µM; nearly all actives have a fitted effect of over 25% in size
Procedure, shortened: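 MDA-kb2 human breast carcinoma cells (stable MMTV-luciferase, AR/GR responsive) were seeded 3,000 cells/well, pre-incubated 5 hr at 37C without CO2, then given 3.0uM nilutamide and compounds at 15 concentrations for 16 hr. Viability was read by CellTiter-Fluor fluorescence.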

[10] = qHTS assay to identify small molecule agonists of the estrogen receptor beta (ER-beta) signaling pathway - cell viability counter screen (AID 1259380); note: nearly all actives have a fitted effect of over 30% in size
Procedure, shortened: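 ER-beta-UAS-bla HEK293T cells in medium with 2% charcoal-stripped FBS were preincubated 6 hr at 37C, dosed with compound in DMSO for 16 hr, then after the bla read, CellTiter-Glo was added for 30 min at room temperature; luminescence recorded.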

[11] = qHTS assay to identify small molecule antagonists of the estrogen receptor beta (ER-beta) signaling pathway - cell viability counter screen (AID 1259382); note: series mostly up to about 92 µM; nearly all actives have a fitted effect of over 55% in size
Procedure, shortened: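 ER-beta-UAS-bla HEK293T cells (2,000/well, 2% charcoal-stripped FBS) were pre-incubated 6 hr at 37C, then given compound plus 1nM final 17-beta-estradiol for 16 hr. Viability was read in the same wells by CellTiter-Glo luminescence after 30 min at room temperature.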

[12] = molecular target: Estrogen receptor (Homo sapiens) (UniProt P03372); experiment: qHTS assay to identify small molecule agonists of the estrogen receptor alpha (ER-alpha) signaling pathway in the presence of an antagonist (AID 1259383; calls by dose curve; note: top concentration of the series differs between compounds; nearly all actives have a fitted effect of over 15% in size)
Procedure, shortened: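 VM7Luc4E2 cells (endogenous full-length ER-alpha, 4×ERE-luciferase) were precultured 5 days in phenol red-free medium with 10% charcoal-stripped FBS, given 10.0nM ICI-182,780 (final), then treated with compounds at 15 concentrations for 22hr at 37C; luminescence read with ONE-Glo.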

[13] = qHTS assay to identify small molecule agonists or antagonists of the thyroid stimulating hormone receptor (TSHR) signaling pathway - wild type cell line counter screen (AID 1259384; calls by dose curve)
Procedure, shortened: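 Counter screen in untransfected Hek293: compounds (15-point titration, triplicate) plus phosphodiesterase inhibitor Ro20-1724 added after 18 h plating; 30 min RT. Intracellular cAMP via competitive d2/cryptate immunoassay, 1 h incubation.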

[14] = molecular target: Thyrotropin receptor (Homo sapiens) (UniProt P16473); experiment: qHTS assay to identify small molecule antagonists of the thyroid stimulating hormone receptor (TSHR) signaling pathway (AID 1259385; calls by dose curve; note: nearly all actives have a fitted effect of over 20% in size)
Procedure, shortened: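 Antagonist mode: compound-treated TSHR-expressing HEK293 cells were stimulated with 1.5 ng/mL TSH (final) in presence of Ro20-1724 for 30 min at RT. HTRF cAMP detection after 1 h; each compound tested at 15 concentrations, triplicate.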

[15] = qHTS assay to identify small molecule agonists of the estrogen receptor alpha (ER-alpha) signaling pathway in the presence of an antagonist - cell viability counter screen (AID 1259386); note: series mostly up to about 92 µM; nearly all actives have a fitted effect of over 30% in size
Procedure, shortened: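 VM7Luc4E2 cells (endogenous full-length ER-alpha, 4×ERE-luciferase) were held 5 days in phenol red-free medium with 10% charcoal-stripped FBS, plated, then given 10.0nM ICI-182,780 and compounds at 15 concentrations for 22hr at 37C; viability read by CellTiter-Fluor fluorescence.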

[16] = molecular target: Estrogen receptor beta (Homo sapiens) (UniProt Q92731); experiment: qHTS assay to identify small molecule agonists of the estrogen receptor beta (ER-beta) signaling pathway (AID 1259377; active = well fitted activation curve with a large enough effect in the signal ratio in the repeat runs, not every such curve was filed as active; the % refers to the signal ratio; note: potency is the fitted concentration of half-maximal effect)
Procedure, shortened: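 ER-beta-UAS-bla HEK293T (GripTite) cells carrying a UAS-driven beta-lactamase reporter, in medium with 2% charcoal-stripped FBS, were exposed to compounds for 16 hr at 37C; LiveBLAzer B/G FRET substrate was then added and fluorescence read after 2 hours at room temperature.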

[17] = molecular target: Estrogen receptor beta (Homo sapiens) (UniProt Q92731); experiment: qHTS assay to identify small molecule antagonists of the estrogen receptor beta (ER-beta) signaling pathway (AID 1259378; active = well fitted inhibition curve with a large enough effect in the signal ratio in the repeat runs, not every such curve was filed as active; the % refers to the signal ratio)
Procedure, shortened: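 Antagonist mode: compounds added to beta-lactamase reporter HEK293T ER-beta-UAS cells stimulated with E2 (1nM final), 16 hr at 37C. LiveBLAzer B/G FRET substrate, 2 hours room temperature, fluorescence read-out.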

[18] = qHTS assay to identify small molecule antagonists of the sonic hedgehog signaling (Shh) pathway - cell viability counter screen (AID 1259367); note: nearly all actives have a fitted effect of over 55% in size
Procedure, shortened: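 Using CellTiter-Fluor, viability of Gli1-Luc reporter 3T3 cells is read by fluorescence in the wells used for the Shh luciferase assay. Treatment lasts 23 hr with conditioned medium, then reagent 1 hr at 37C.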

Sequence of Thyrotropin receptor (Homo sapiens) (P16473 whole entry, looked up): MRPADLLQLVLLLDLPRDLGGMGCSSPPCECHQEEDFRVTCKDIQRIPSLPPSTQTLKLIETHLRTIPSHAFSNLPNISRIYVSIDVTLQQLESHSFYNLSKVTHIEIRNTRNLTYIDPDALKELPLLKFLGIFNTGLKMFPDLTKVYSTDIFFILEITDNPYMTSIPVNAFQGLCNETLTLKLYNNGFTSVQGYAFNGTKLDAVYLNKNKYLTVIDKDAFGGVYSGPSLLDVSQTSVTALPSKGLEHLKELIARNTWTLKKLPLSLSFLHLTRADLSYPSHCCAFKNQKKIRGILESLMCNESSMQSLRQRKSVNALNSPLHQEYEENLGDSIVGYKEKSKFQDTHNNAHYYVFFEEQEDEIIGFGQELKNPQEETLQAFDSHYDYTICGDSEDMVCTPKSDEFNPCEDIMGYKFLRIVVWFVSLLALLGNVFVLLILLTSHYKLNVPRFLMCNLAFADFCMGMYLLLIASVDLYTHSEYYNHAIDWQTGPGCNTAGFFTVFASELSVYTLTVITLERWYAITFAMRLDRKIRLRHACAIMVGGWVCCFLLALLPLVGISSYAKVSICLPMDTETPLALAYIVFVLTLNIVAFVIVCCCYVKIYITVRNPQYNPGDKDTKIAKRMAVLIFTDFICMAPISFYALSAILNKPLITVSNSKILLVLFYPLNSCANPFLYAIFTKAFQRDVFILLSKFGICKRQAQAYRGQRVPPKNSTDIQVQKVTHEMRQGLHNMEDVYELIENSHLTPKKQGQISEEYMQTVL
Sequence of Estrogen receptor (Homo sapiens) (P03372 whole entry, looked up): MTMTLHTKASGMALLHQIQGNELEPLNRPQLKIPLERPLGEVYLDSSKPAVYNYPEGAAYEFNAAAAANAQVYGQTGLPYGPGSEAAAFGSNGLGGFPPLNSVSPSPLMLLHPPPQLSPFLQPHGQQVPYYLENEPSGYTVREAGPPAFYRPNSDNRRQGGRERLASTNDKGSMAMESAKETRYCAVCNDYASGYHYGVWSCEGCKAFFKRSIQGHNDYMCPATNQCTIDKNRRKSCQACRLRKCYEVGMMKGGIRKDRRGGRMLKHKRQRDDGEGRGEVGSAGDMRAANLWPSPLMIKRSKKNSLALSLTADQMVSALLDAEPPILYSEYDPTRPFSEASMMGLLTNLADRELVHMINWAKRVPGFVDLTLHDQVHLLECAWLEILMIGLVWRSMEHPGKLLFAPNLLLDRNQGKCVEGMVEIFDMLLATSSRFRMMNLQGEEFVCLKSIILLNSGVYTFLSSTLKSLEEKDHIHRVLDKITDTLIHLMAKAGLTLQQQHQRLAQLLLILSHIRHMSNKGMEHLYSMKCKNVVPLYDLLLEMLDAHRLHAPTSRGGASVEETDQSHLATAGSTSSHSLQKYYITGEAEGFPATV
Sequence of Estrogen receptor beta (Homo sapiens) (Q92731 whole entry, looked up): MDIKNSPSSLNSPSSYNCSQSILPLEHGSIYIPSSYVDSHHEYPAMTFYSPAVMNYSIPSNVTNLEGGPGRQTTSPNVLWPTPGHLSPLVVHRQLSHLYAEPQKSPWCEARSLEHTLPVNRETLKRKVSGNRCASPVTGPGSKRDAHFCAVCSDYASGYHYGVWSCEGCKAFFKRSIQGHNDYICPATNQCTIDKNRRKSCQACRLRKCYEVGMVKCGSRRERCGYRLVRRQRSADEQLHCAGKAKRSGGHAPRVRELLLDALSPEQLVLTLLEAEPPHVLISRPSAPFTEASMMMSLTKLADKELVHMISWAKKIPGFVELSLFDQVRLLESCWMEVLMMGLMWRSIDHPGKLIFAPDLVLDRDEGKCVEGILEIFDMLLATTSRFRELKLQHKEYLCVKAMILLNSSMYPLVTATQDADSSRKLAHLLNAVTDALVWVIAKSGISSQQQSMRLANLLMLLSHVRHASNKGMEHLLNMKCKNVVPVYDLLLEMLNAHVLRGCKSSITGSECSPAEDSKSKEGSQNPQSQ

| SMILES | Potency [1] | Potency [2] | Potency [3] | Potency [4] | outcome [5] | Potency [6] | Potency [7] | Potency [8] | Potency [9] | Potency [10] | Potency [11] | Potency [12] | Potency [13] | Potency [14] | Potency [15] | Potency [16] | Potency [17] | Potency [18] |
| --- | --- | --- | --- | --- | --- | --- | --- | --- | --- | --- | --- | --- | --- | --- | --- | --- | --- | --- |
| Cc1ccc(S(=O)(=O)NCl)cc1 | inactive | inactive | inactive | inactive | inactive | inactive | inactive | inactive | inactive | inactive | inactive | inactive | inactive | inactive | inactive |  |  |  |
| CC(=O)[C@@]1(O)CC[C@H]2[C@@H]3C[C@H](C)C4=CC(=O)C=C[C@]4(C)[C@@]3(F)[C@@H](O)C[C@@]21C | inactive | inactive | inactive | inactive | inactive | inactive | inactive | 6.11 µM (active) and inactive | inactive | inactive | inactive | inactive |  |  | inactive | inactive | inactive |  |
| COC(=O)c1ccc(C)cc1 | inactive | inactive |  |  | inactive | inactive | inactive | inactive | inactive | inactive | inactive |  | inactive | inactive | inactive |  |  | inactive |
| C=CCNCC=C | inactive | inactive |  |  | inactive | inactive | inactive | inactive | inactive | inactive | inactive |  |  |  | inactive |  |  | inactive |
| CC(=O)OC(C)C | inactive | inactive |  | inactive | inactive | inactive | inactive | inactive | inactive | inactive | inactive |  | inactive | inactive | inactive | inactive | inactive |  |
| CCO[Si](CCCNC(N)=O)(OCC)OCC | inactive | inactive |  |  | inactive | inactive | inactive | inactive | inactive | inactive | inactive |  | inactive | inactive | inactive | inactive | inactive | inactive |
| O=C(O)CCCC(=O)O | inactive | inactive |  |  | inactive | inactive | inactive | inactive | inactive | inactive | inactive |  | inactive | inactive | inactive | 30 µM (active) and inactive | inactive | inactive |
| O=C1CCc2ccccc2O1 | inactive | inactive |  | inactive | inactive | inactive | inactive | inactive | inactive | inactive | inactive |  | inactive | inactive | inactive | inactive | inactive | inactive |
